The text below walks through data of ChEMBL document CHEMBL3988442, “University of Dundee, Small-Polar-MMV Screening Library” (2021).

Results with a measured potency or affinity are listed apart.

In one assay the target is Protein translocase subunit SecA (Escherichia coli (strain K12)) (UniProt P10408). In words: Assay to Identify E. coli SecA ATPase Inhibitors. In kind it is functional. The arrangement: scale not given: direction of the effect not stated beside the values. As to conditions: 30 µM.
Chain of Protein translocase subunit SecA (Escherichia coli (strain K12)) (P10408 whole entry): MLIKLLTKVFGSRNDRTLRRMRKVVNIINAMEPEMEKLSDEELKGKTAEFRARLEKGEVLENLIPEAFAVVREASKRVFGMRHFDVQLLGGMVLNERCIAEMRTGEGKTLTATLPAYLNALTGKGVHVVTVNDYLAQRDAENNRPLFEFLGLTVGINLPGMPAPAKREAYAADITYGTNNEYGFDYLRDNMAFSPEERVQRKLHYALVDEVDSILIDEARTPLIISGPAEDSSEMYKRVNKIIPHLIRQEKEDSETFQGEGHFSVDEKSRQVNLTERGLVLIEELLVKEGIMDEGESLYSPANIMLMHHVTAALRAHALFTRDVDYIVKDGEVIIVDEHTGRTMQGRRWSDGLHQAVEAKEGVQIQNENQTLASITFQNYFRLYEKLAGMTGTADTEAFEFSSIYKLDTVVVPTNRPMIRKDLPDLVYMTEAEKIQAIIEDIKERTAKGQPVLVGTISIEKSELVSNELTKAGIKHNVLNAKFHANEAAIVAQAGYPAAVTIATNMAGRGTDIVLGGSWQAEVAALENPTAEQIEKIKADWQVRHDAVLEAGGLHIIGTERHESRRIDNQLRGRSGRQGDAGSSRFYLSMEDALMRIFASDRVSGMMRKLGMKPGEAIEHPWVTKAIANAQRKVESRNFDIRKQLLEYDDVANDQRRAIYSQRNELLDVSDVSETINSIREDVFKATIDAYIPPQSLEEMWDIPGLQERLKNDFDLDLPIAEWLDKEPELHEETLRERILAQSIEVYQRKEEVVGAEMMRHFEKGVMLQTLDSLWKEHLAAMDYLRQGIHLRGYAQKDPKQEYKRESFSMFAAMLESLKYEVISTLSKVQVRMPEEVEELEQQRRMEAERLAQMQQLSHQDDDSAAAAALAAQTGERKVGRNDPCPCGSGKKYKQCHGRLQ
As for `CC(c1ccco1)N(C)Cc1nc2c(cnn2C)c(=O)[nH]1` (stereo not given), the Percent Effect was -2.49%.
Still for that read-out and setting: the result for `CCn1nc(C)c2nnn(CC(=O)Nc3cccc(Cl)c3)c(=O)c21` reads -4.67%.
Still for that read-out and setting: the result for `CCCC(=O)NCc1cc(Br)c(OC)c(OC)c1` reads -2.9%.
Still for that read-out and setting: the result for `CC(=O)N(C)CC(=O)Nc1cccc(N2CCN(CC3CC3)CC2)c1` reads -6.27%; that for `CS(=O)(=O)N1CC[C@H]2[C@H](C[C@@H](Cn3cncn3)N2CC2CC2)C1`, -6.68%.
In the case of `COc1ccnc(N2CCN(C(=O)CN3CCCC3=O)CC2)n1`, the Percent Effect is -4.51%.
Still for that read-out and setting: the result for `Cc1cc(C)n(CC2CCCCN2Cc2cscn2)n1` (stereo not given) reads -3.65%; that for `O=C(CC1CCCC1)N1CCCC(c2n[nH]c3nccnc23)C1` (stereo not given), -2.49%.
Regarding `CCc1ccc(CN2CC[C@H]3C[C@H](c4nnc(C)[nH]4)O[C@@H]3C2)o1`, the Percent Effect is -2%.
The same measure, in the same setting: the result for `CN(C)CCNC(=O)c1cc(-c2cnc(N3CCCC3)nc2)cn1C` reads -6.55%; that for `Cc1cnn(CCNCc2ccccc2C#N)c1`, -7.98%; that for `Cc1ccc(CN2CCC3(C2)C(=O)N(CC(C)C)c2ccccc23)s1` (stereo not given), -1.13%.
As to `NC(=O)Nc1cccc(Oc2ccccn2)c1`, the Percent Effect was -0.17%.
Still for that read-out and setting: the same measure for `CC(CNC(=O)Nc1cn[nH]c1)N1CCc2ccccc2C1` (stereo not given): -4.87%.
Turning to `O=C(CCc1ccc(Br)cc1F)NS(=O)(=O)c1ccc2c(c1)OCCO2`, the Percent Effect was -4.85%.
Same read-out and setting: the result for `CC(NC(N)=O)C(=O)N1CCCN(Cc2nccn2C(C)C)CC1` (stereo not given) reads -1.61%; that for `CN1Cc2c(C(=O)Nc3cccnc3)ncn2-c2ccccc2S1(=O)=O`, -1.38%; that for `CN(C(=O)NCCCN1CCCC1)C1CCN(c2ccccc2)C1=O` (stereo not given), 5.28%.
Regarding `CCSCCC(=O)Nc1ncn(Cc2cccnc2)n1`, the Percent Effect was -2.86%.
The same measure, in the same setting: the same measure for `CNC(=O)[C@@]12CCO[C@@H]1CCN(S(=O)(=O)c1cccc(C)c1)C2`: -2.33%; for `CCC1CN(CC(=O)Nc2sccc2C#N)CCO1` (stereo not given): -4.43%.
On the same count and under the same terms, the same measure for `CCn1c(C(=O)N2CCN(CC(C)O)CC2)cc2ccccc21` (stereo not given): -8.12%.
Same read-out and setting: the same measure for `O=C(NCCCN1CCCC1)c1n[nH]c(=O)c2ccccc12`: -2.88%; for `COCC1CCCN(C(=O)c2cc(Cn3ccc4ccccc43)[nH]n2)C1` (stereo not given): -5.5%; for `CC(C)S(=O)(=O)NCC1CCCN(C(=O)c2ccc3c(c2)CCC3)C1` (stereo not given): -5.88%.
In the case of `N#Cc1c(F)cccc1N1CCC(NS(=O)(=O)c2cccs2)CC1`, the Percent Effect was 0.0864%.
The same measure, in the same setting: the same measure for `CNc1nc2c(c(C(=O)N3CCCC3)n1)CN(Cc1nccn1C)CC2`: -4.21%; for `CC(C)CCN1CN=C(NS(=O)(=O)c2ccc(F)cc2)NC1`: -1.41%.
Consider `CN(Cc1ncc(C(C)(C)C)o1)C1CCCN(c2cccnn2)C1` (stereo not given), for which the Percent Effect is -2.8%.
As for `Cc1nc2cc(C3CCN(Cc4cccc(F)c4F)C3)nn2c(O)c1C` (stereo not given), the Percent Effect was -0.873%.
On the same count and under the same terms, the result for `CCS(=O)(=O)CCN1CCCC1c1noc(C2CC2)n1` (stereo not given) reads -0.786%; that for `Cc1nc(Cn2nc(C3CCNCC3)n(Cc3ccccc3)c2=O)no1`, -0.936%.
`CN(C)C(=O)COC1COC2(CCN(S(C)(=O)=O)CC2)C1` (stereo not given): the Percent Effect is 0.201%.
Same read-out and setting: the same measure for `CCNC(=O)NC(=O)CSC(C)c1c(F)cccc1F` (stereo not given): -5.95%; for `Cn1cccc1CNC(=O)CCCc1nnc2ccccn12`: -4.97%.
Same read-out and setting: the result for `Cc1cccc(CN(Cc2ccc(C)o2)C2CC(C)(C)NC(C)(C)C2)n1` reads -4.93%; that for `Cc1ccc(C2CSCCN2C(=O)c2ccsc2)o1` (stereo not given), -7.12%; that for `Cc1csc(N2CCN(C(=O)CCC(=O)c3ccc(C)s3)CC2)n1`, -3.76%.
In the case of `O=C(c1cnccn1)N1C[C@@H]2CC[C@H](C1)N(C(=O)Cc1ccsc1)C2`, the Percent Effect was -5.86%.
As for `Cc1ncsc1C(=O)N1CCCC(c2noc(C(C)C)n2)C1` (stereo not given), the Percent Effect is -4.54%.

A further assay has as its target T1, Ubiquitin-activating enzyme e1, putative (Leishmania donovani (strain BPK282A1)) (UniProt E9BSI1).
T1 sequence (whole entry): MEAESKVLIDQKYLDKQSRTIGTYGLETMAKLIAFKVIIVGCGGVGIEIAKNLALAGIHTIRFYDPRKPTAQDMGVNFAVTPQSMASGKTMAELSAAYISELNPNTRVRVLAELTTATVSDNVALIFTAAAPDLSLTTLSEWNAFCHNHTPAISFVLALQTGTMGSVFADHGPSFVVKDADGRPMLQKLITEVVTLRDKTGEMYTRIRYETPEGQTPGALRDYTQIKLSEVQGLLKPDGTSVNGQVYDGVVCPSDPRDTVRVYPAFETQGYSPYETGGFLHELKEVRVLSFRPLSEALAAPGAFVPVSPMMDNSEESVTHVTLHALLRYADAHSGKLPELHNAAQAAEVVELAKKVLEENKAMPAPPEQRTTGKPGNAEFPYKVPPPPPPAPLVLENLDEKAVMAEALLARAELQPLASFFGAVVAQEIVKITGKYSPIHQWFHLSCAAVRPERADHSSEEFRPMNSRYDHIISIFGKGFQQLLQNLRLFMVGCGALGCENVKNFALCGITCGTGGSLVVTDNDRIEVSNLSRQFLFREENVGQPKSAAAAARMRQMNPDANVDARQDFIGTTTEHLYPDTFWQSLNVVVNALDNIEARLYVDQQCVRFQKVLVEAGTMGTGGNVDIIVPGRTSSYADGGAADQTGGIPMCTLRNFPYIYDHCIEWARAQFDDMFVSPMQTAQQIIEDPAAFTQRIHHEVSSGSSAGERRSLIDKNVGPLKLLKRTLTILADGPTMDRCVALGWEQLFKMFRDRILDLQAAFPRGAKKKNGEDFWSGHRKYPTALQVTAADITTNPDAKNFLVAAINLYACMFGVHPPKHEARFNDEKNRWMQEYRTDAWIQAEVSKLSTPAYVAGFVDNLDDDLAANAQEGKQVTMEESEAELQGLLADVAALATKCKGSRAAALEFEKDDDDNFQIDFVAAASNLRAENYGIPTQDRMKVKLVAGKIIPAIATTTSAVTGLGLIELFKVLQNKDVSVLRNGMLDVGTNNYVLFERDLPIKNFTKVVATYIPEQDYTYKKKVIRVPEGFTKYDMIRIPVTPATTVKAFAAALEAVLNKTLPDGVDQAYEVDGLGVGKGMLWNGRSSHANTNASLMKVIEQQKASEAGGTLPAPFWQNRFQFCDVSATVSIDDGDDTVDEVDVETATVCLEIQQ
Put plainly: Leishmania donovani Ubiquitin Activating Enzyme (LdE1). It counts as functional. The arrangement: scale not given: direction of the effect not stated beside the values. As to conditions: 30 µM.
Consider `CC(c1ccco1)N(C)Cc1nc2c(cnn2C)c(=O)[nH]1` (stereo not given), for which the Percent Effect was 24.3%.
Take `CCn1nc(C)c2nnn(CC(=O)Nc3cccc(Cl)c3)c(=O)c21`: the Percent Effect is -6.67%.
Consider `CCCC(=O)NCc1cc(Br)c(OC)c(OC)c1`, for which the Percent Effect is 8%.
Same read-out and setting: the result for `CC(=O)N(C)CC(=O)Nc1cccc(N2CCN(CC3CC3)CC2)c1` reads 5.41%.
Still for that read-out and setting: the same measure for `CS(=O)(=O)N1CC[C@H]2[C@H](C[C@@H](Cn3cncn3)N2CC2CC2)C1`: 10.4%; for `COc1ccnc(N2CCN(C(=O)CN3CCCC3=O)CC2)n1`: 18.4%; for `Cc1cc(C)n(CC2CCCCN2Cc2cscn2)n1` (stereo not given): 13%.
Same read-out and setting: the result for `O=C(CC1CCCC1)N1CCCC(c2n[nH]c3nccnc23)C1` (stereo not given) reads 6.76%; that for `CCc1ccc(CN2CC[C@H]3C[C@H](c4nnc(C)[nH]4)O[C@@H]3C2)o1`, 0%.
Turning to `CN(C)CCNC(=O)c1cc(-c2cnc(N3CCCC3)nc2)cn1C`, the Percent Effect was found to be 5.33%.
Still for that read-out and setting: the same measure for `Cc1cnn(CCNCc2ccccc2C#N)c1`: 5.41%; for `Cc1ccc(CN2CCC3(C2)C(=O)N(CC(C)C)c2ccccc23)s1` (stereo not given): -16.2%.
Same read-out and setting: the same measure for `NC(=O)Nc1cccc(Oc2ccccn2)c1`: 0%.
On the same count and under the same terms, the same measure for `CC(CNC(=O)Nc1cn[nH]c1)N1CCc2ccccc2C1` (stereo not given): 15.6%; for `O=C(CCc1ccc(Br)cc1F)NS(=O)(=O)c1ccc2c(c1)OCCO2`: -6.33%; for `CC(NC(N)=O)C(=O)N1CCCN(Cc2nccn2C(C)C)CC1` (stereo not given): 1.27%.
Take `CN1Cc2c(C(=O)Nc3cccnc3)ncn2-c2ccccc2S1(=O)=O`: the Percent Effect is -5.48%.
Turning to `CN(C(=O)NCCCN1CCCC1)C1CCN(c2ccccc2)C1=O` (stereo not given), the Percent Effect turned out to be 15.8%.
The same measure, in the same setting: the same measure for `CCSCCC(=O)Nc1ncn(Cc2cccnc2)n1`: 5.33%; for `CNC(=O)[C@@]12CCO[C@@H]1CCN(S(=O)(=O)c1cccc(C)c1)C2`: 10.8%.
On the same count and under the same terms, the result for `CCC1CN(CC(=O)Nc2sccc2C#N)CCO1` (stereo not given) reads -13.2%; that for `CCn1c(C(=O)N2CCN(CC(C)O)CC2)cc2ccccc21` (stereo not given), 7.79%; that for `O=C(NCCCN1CCCC1)c1n[nH]c(=O)c2ccccc12`, 20.8%.
Same read-out and setting: the same measure for `COCC1CCCN(C(=O)c2cc(Cn3ccc4ccccc43)[nH]n2)C1` (stereo not given): -7.79%.
Regarding `CC(C)S(=O)(=O)NCC1CCCN(C(=O)c2ccc3c(c2)CCC3)C1` (stereo not given), the Percent Effect amounted to 5.48%.
For the compound `N#Cc1c(F)cccc1N1CCC(NS(=O)(=O)c2cccs2)CC1`, the Percent Effect was -11%.
Take `CNc1nc2c(c(C(=O)N3CCCC3)n1)CN(Cc1nccn1C)CC2`: the Percent Effect is 16.4%.
Still for that read-out and setting: the same measure for `CC(C)CCN1CN=C(NS(=O)(=O)c2ccc(F)cc2)NC1`: 6.67%; for `CN(Cc1ncc(C(C)(C)C)o1)C1CCCN(c2cccnn2)C1` (stereo not given): 15.2%.
Regarding `Cc1nc2cc(C3CCN(Cc4cccc(F)c4F)C3)nn2c(O)c1C` (stereo not given), the Percent Effect is 12.2%.
Same read-out and setting: the same measure for `CCS(=O)(=O)CCN1CCCC1c1noc(C2CC2)n1` (stereo not given): 20.2%; for `Cc1nc(Cn2nc(C3CCNCC3)n(Cc3ccccc3)c2=O)no1`: 5.41%; for `CN(C)C(=O)COC1COC2(CCN(S(C)(=O)=O)CC2)C1` (stereo not given): 13.5%.
For `CCNC(=O)NC(=O)CSC(C)c1c(F)cccc1F` (stereo not given), the Percent Effect was 2.67%.
For `Cn1cccc1CNC(=O)CCCc1nnc2ccccn12`, the Percent Effect turned out to be 6.67%.
Take `Cc1cccc(CN(Cc2ccc(C)o2)C2CC(C)(C)NC(C)(C)C2)n1`: the Percent Effect stood at 9.46%.
Still for that read-out and setting: the same measure for `Cc1ccc(C2CSCCN2C(=O)c2ccsc2)o1` (stereo not given): 8.11%; for `Cc1csc(N2CCN(C(=O)CCC(=O)c3ccc(C)s3)CC2)n1`: 8.11%.
Same read-out and setting: the result for `O=C(c1cnccn1)N1C[C@@H]2CC[C@H](C1)N(C(=O)Cc1ccsc1)C2` reads 2.6%; that for `Cc1ncsc1C(=O)N1CCCC(c2noc(C(C)C)n2)C1` (stereo not given), 15.3%.
